# From paper PMC7862700, “An all-to-all approach to the identification of sequence-specific readers for epigenetic DNA modifications on cytosine”
# Assays:
# Test in all cases: DAPPL (digital affinity profiling via proximity ligation, sequencing); 10 mM Tris-HCl pH 7.5, 50 mM NaCl, 1 mM DTT, 4% glycerol, room temperature, 30 min; GST-TFs on glutathione beads, 16-mer random dsDNA library, 0.1% formaldehyde crosslink after washing; high values mean tight binding
# FEV = target: T1, FEV (Homo sapiens, UniProt Q99581 1-238); conditions: protein: recombinant; tags: N-terminal GST; dsDNA, one strand shown
# T1 sequence: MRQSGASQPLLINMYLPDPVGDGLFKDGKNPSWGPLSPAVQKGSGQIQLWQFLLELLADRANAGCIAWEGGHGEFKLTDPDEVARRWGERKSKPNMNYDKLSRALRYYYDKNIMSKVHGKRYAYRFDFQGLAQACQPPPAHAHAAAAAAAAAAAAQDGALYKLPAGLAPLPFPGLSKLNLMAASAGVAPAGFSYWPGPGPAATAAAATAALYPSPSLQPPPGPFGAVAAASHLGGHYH
# Summary of the method: (§1)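 Human transcription factors fused to GST were expressed in yeast, captured on glutathione beads, given DNA barcodes and pooled with a GST-only negative control. Pools were incubated with 200 nmole of a 16-mer random double-stranded DNA library in Tris/NaCl/DTT/glycerol buffer at room temperature for 30 min. They were then washed, crosslinked with 0.1% formaldehyde, proximity-ligated (BsaI/T4 ligase, 1 h, 37 °C), PCR-amplified and sequenced on an Illumina NextSeq500. Binding signal is each 6-mer's read frequency for a factor divided by its frequency for the GST control.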
# ETV5 = ETV5 (Homo sapiens, UniProt P41161 1-510); conditions: protein: recombinant; tags: N-terminal GST; dsDNA, one strand shown
# Summary of the method: as §1
# HSF1 = HSF1 (Homo sapiens, UniProt Q00613 1-529); conditions: protein: recombinant; tags: N-terminal GST; chain copies: 3; dsDNA, one strand shown
# Summary of the method: as §1
# SPIC = target: T2, SPIC (Homo sapiens, UniProt Q8N5J4 1-248); conditions: protein: recombinant; tags: N-terminal GST; dsDNA, one strand shown
# T2 sequence: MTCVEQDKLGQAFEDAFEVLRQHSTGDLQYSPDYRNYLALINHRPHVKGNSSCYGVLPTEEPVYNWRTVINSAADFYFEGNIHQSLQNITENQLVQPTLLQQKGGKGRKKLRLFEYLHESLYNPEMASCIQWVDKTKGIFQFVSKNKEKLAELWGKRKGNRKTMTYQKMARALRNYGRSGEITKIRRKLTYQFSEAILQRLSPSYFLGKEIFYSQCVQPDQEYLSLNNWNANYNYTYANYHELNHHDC
# Summary of the method: as §1
# ELF4 = ELF4 (Homo sapiens, UniProt Q99607 1-663); conditions: protein: recombinant; tags: N-terminal GST; dsDNA, one strand shown
# Summary of the method: as §1
# ELK4 = target: T3, ELK4 (Homo sapiens, UniProt P28324-2 1-405); conditions: protein: recombinant; tags: N-terminal GST; dsDNA, one strand shown
# T3 sequence: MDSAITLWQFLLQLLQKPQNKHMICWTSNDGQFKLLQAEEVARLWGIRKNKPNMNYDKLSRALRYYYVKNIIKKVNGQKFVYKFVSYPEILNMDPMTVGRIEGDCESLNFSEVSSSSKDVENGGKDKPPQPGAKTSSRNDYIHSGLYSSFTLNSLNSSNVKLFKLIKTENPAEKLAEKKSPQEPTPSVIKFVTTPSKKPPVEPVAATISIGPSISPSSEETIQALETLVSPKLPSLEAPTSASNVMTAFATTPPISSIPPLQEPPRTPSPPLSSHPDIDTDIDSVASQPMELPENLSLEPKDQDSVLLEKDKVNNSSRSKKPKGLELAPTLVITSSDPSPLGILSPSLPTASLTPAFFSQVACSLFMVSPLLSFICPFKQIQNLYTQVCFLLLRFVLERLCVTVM
# Summary of the method: as §1
# ETV2 = target: T4, ETV2 (Homo sapiens, UniProt O00321 1-342); conditions: protein: recombinant; tags: N-terminal GST; dsDNA, one strand shown
# T4 sequence: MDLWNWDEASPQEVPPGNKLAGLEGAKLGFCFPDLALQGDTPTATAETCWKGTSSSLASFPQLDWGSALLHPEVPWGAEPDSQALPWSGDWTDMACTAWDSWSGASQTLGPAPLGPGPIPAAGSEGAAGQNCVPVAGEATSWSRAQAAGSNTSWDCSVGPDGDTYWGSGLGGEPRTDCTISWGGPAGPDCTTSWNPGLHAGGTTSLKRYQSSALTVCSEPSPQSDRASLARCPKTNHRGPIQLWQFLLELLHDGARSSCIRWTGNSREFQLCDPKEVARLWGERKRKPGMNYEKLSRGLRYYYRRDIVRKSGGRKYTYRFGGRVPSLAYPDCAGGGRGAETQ
# Summary of the method: as §1
# ELF3 = target: T5, ELF3 (Homo sapiens, UniProt P78545 1-371); conditions: protein: recombinant; tags: N-terminal GST; dsDNA, one strand shown
# T5 sequence: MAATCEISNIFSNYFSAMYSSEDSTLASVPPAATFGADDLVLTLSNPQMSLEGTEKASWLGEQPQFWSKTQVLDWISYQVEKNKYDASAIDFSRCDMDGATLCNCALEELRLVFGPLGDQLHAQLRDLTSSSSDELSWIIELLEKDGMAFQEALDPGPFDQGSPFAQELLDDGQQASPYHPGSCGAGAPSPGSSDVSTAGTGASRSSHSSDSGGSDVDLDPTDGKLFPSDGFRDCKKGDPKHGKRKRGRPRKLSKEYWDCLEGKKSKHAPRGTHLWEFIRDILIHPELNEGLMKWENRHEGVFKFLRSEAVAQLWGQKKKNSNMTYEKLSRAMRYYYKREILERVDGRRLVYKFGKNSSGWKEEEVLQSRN
# Summary of the method: as §1
# CRX = CRX (Homo sapiens, UniProt O43186 1-299); conditions: protein: recombinant; tags: N-terminal GST; dsDNA, one strand shown
# Summary of the method: as §1
# ETV1 = ETV1 (Homo sapiens, UniProt P50549 1-477); conditions: protein: recombinant; tags: N-terminal GST; dsDNA, one strand shown
# Summary of the method: as §1
# ERF = target: T6, ERF (Homo sapiens, UniProt P50548 1-548); conditions: protein: recombinant; tags: N-terminal GST; dsDNA, one strand shown
# T6 sequence: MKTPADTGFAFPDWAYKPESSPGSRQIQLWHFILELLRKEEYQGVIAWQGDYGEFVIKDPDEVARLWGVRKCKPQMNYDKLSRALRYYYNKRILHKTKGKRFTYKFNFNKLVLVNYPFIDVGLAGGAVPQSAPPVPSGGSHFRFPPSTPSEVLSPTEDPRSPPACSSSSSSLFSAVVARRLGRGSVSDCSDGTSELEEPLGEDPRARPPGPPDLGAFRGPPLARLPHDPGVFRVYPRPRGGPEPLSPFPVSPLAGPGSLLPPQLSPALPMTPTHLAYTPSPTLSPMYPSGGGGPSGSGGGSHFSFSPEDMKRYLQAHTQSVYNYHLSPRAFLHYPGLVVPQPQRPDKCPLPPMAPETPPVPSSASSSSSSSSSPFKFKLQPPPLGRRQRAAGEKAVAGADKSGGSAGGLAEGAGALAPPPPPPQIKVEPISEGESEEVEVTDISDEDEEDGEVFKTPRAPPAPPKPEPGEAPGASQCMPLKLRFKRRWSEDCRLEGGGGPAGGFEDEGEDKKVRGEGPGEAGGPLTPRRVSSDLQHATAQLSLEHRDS
# Summary of the method: as §1
# ETV3L = target: T7, ETV3L (Homo sapiens, UniProt Q6ZN32 1-361); conditions: protein: recombinant; tags: N-terminal GST; dsDNA, one strand shown
# T7 sequence: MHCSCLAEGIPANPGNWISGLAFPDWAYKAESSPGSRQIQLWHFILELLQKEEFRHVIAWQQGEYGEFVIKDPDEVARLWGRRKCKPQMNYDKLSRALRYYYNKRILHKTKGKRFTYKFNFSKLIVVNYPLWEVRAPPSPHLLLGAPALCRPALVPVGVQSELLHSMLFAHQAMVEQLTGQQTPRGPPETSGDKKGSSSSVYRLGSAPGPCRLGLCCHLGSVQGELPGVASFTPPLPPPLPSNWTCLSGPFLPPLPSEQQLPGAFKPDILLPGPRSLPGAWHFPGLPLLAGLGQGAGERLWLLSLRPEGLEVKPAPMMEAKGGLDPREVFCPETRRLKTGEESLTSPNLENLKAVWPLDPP
# Summary of the method: as §1
# ETS2 = target: T8, ETS2 (Homo sapiens, UniProt P15036 1-469); conditions: protein: recombinant; tags: N-terminal GST; dsDNA, one strand shown
# T8 sequence: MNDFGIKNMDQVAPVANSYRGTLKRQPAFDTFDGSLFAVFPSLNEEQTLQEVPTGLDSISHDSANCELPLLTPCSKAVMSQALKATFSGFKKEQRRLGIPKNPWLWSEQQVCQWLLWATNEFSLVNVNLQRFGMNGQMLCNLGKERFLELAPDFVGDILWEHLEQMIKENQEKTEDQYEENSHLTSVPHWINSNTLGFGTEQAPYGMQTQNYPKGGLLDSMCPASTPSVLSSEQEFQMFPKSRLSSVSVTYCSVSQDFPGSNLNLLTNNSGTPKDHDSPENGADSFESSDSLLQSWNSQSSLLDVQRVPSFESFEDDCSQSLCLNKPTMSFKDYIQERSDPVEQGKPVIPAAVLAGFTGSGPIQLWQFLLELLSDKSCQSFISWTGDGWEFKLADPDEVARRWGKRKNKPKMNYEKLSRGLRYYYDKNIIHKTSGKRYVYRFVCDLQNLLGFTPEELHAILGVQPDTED
# Summary of the method: as §1
# SPDEF = target: T9, SPDEF (Homo sapiens, UniProt O95238 1-335); conditions: protein: recombinant; tags: N-terminal GST; dsDNA, one strand shown
# T9 sequence: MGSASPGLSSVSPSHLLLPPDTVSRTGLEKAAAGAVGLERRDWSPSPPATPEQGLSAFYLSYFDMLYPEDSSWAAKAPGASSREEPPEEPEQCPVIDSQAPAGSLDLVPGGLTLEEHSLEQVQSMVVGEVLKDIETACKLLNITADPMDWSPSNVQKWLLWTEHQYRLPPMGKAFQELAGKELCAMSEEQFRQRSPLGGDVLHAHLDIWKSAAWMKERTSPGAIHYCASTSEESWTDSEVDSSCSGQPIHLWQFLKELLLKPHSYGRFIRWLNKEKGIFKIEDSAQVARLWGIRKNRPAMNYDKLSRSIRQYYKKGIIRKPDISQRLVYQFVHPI
# Summary of the method: as §1
# ETV7 = target: T10, ETV7 (Homo sapiens, UniProt Q9Y603 1-341); conditions: protein: recombinant; tags: N-terminal GST; dsDNA, one strand shown
# T10 sequence: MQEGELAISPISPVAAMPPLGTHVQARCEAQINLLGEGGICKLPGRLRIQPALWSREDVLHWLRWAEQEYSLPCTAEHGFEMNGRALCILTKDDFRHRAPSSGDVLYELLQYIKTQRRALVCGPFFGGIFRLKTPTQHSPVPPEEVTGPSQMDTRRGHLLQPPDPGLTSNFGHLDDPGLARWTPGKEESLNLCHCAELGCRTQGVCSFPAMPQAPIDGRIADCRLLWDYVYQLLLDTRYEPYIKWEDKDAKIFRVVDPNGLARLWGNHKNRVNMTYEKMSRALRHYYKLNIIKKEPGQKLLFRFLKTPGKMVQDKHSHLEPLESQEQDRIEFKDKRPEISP
# Summary of the method: as §1
# ELF5 = target: T11, ELF5 (Homo sapiens, UniProt Q9UKW6-2 1-255); conditions: protein: recombinant; tags: N-terminal GST; dsDNA, one strand shown
# T11 sequence: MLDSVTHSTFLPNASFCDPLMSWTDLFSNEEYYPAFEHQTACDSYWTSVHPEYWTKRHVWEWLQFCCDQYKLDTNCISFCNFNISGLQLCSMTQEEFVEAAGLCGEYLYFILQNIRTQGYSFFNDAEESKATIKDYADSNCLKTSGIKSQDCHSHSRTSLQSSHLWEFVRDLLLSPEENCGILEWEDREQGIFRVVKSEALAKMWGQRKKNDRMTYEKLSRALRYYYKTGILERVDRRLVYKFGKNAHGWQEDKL
# Summary of the method: as §1
# ETV3 = target: T12, ETV3 (Homo sapiens, UniProt P41162-2 1-143); conditions: protein: recombinant; tags: N-terminal GST; dsDNA, one strand shown
# T12 sequence: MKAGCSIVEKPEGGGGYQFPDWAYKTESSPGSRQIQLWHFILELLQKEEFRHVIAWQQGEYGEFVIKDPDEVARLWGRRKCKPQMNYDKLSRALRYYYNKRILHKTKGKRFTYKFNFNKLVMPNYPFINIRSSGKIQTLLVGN
# Summary of the method: as §1
# ETV6 = ETV6 (Homo sapiens, UniProt P41212 1-452); conditions: protein: recombinant; tags: N-terminal GST; dsDNA, one strand shown
# Summary of the method: as §1
# ELF4, sequence (Q99607 whole entry): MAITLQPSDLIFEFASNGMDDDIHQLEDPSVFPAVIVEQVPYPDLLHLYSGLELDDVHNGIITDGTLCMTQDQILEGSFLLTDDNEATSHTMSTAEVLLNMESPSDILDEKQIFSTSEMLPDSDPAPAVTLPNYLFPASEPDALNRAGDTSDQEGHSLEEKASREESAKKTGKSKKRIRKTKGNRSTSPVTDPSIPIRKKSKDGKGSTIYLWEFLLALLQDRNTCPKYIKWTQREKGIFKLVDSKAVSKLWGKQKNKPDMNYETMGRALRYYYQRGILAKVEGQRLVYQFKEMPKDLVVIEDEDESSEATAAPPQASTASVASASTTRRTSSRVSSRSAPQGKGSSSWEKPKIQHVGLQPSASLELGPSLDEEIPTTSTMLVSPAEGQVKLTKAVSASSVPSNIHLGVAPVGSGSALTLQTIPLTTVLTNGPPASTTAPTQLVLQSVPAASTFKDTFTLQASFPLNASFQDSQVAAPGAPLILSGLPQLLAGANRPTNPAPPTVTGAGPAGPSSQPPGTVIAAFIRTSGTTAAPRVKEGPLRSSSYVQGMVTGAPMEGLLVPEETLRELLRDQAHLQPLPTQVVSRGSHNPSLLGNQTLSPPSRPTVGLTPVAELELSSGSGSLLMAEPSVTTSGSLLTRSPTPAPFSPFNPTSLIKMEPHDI
# ETV6, sequence (P41212 whole entry): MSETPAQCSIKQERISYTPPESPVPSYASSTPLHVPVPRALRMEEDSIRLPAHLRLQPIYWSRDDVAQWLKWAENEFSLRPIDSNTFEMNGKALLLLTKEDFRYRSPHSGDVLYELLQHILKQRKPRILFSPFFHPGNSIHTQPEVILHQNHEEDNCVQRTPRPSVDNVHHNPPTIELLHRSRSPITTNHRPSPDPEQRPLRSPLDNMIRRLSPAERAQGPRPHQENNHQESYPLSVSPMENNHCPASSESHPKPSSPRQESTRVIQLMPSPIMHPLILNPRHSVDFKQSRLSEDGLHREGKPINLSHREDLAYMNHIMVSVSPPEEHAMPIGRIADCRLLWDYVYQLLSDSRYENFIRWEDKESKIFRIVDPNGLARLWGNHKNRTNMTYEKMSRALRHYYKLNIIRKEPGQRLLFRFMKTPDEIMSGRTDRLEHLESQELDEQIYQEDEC
# ETV5, sequence (P41161 whole entry): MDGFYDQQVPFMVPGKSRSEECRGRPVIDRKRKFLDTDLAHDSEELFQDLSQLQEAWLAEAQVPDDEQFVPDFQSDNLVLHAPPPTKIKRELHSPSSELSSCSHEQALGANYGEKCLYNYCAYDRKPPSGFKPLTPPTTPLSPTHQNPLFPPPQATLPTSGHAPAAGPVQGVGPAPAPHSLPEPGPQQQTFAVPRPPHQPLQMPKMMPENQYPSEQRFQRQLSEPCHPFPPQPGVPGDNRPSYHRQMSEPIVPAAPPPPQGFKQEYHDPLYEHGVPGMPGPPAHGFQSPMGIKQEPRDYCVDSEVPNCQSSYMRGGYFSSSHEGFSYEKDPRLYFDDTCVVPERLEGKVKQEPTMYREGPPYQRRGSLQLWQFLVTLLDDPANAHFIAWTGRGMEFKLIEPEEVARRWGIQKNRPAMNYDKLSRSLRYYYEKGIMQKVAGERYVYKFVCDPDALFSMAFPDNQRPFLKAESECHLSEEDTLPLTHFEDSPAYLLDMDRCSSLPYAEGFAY
# ETV1, sequence (P50549 whole entry): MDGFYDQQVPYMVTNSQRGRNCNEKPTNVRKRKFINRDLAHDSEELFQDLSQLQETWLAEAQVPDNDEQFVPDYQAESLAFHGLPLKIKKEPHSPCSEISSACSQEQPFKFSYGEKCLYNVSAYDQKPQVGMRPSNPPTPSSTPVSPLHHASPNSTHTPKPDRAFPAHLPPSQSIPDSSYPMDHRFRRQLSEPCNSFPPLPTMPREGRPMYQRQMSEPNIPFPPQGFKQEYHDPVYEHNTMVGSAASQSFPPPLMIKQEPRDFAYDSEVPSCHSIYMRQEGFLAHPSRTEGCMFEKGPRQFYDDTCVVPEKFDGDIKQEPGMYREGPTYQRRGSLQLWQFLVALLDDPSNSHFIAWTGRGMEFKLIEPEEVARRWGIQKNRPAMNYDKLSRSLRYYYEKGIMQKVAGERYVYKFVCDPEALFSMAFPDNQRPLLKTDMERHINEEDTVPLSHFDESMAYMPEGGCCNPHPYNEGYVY
# CRX, sequence (O43186 whole entry): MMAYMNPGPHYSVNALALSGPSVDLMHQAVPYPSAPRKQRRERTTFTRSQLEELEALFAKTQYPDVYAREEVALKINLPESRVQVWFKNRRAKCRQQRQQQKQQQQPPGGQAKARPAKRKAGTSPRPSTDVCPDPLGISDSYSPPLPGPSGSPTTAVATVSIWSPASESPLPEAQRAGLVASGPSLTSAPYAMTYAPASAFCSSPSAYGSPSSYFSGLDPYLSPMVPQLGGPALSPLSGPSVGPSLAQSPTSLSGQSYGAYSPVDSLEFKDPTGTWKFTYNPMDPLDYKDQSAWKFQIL
# HSF1, sequence (Q00613 whole entry): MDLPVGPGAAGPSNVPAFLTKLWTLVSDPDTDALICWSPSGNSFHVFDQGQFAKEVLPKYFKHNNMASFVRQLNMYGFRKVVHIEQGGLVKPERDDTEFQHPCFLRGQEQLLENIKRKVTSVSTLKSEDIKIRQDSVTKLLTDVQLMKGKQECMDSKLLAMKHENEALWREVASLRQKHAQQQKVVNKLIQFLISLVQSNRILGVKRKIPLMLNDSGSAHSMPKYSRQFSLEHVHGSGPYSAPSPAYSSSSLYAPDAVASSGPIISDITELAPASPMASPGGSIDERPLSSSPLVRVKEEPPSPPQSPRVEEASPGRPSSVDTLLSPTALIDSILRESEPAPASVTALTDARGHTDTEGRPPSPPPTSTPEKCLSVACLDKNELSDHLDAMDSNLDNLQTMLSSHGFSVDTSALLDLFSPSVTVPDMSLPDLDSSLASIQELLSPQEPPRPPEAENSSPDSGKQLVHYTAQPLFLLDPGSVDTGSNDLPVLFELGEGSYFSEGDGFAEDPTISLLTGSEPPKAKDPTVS
sequence,measurement,setting,value
GCATTT,binding signal,FEV,"1.57 fold enrichment (6-mer frequency, TF over GST control)"
same,binding signal,ETV5,"1.38 fold enrichment (6-mer frequency, TF over GST control)"
same,binding signal,HSF1,"1.15 fold enrichment (6-mer frequency, TF over GST control)"
same,binding signal,SPIC,"1.37 fold enrichment (6-mer frequency, TF over GST control)"
same,binding signal,ELF4,"1.4 fold enrichment (6-mer frequency, TF over GST control)"
same,binding signal,ELK4,"1.27 fold enrichment (6-mer frequency, TF over GST control)"
same,binding signal,ETV2,"1.25 fold enrichment (6-mer frequency, TF over GST control)"
same,binding signal,ELF3,"1.33 fold enrichment (6-mer frequency, TF over GST control)"
same,binding signal,CRX,"1.16 fold enrichment (6-mer frequency, TF over GST control)"
same,binding signal,ETV1,"1.37 fold enrichment (6-mer frequency, TF over GST control)"
same,binding signal,ERF,"1.31 fold enrichment (6-mer frequency, TF over GST control)"
same,binding signal,ETV3L,"1.35 fold enrichment (6-mer frequency, TF over GST control)"
same,binding signal,ETS2,"1.34 fold enrichment (6-mer frequency, TF over GST control)"
same,binding signal,SPDEF,"1.36 fold enrichment (6-mer frequency, TF over GST control)"
same,binding signal,ETV7,"1.31 fold enrichment (6-mer frequency, TF over GST control)"
same,binding signal,ELF5,"1.4 fold enrichment (6-mer frequency, TF over GST control)"
same,binding signal,ETV3,"1.36 fold enrichment (6-mer frequency, TF over GST control)"
same,binding signal,ETV6,"1.39 fold enrichment (6-mer frequency, TF over GST control)"
